Results reported in PubChem BioAssay AID1259415 (National Center for Advancing Translational Sciences (NCATS), 2018).
About 18,000 (4.4%) of roughly 410,000 compounds were called active. Inconclusive results (about 7%) are left out. For the sample, actives were picked, then their nearest neighbours and some compounds at random. Unmarked numbers belong to inactive results. Cut-off read from the data, not from the text of the source: active = activity change below about -60%; inconclusive = no clear call, values can overlap the other calls; inactive = above about -39%.

Experiment: qHTS Assay for inhibitors of the human cytomegalovirus (HCMV)
Details: HFF cells, HCMV-luciferase reporter, 72 h; at 57.5 µM; stronger effect = lower value
Outline: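 Two compound doses tested in HFFs infected with HCMV-luciferase, MOI 1 PFU/cell, 72 h at 37C. Lysate luminescence read with OneGlo; data normalized against buffer-only and 10uM Salinomycin inhibitor controls.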
% is set by controls: 0 for no effect and ±100 for the full control effect.

Point of comparison: `COc1ccc(N2CC(C(=O)NCCN3C(=O)S/C(=C\c4cccnc4)C3=O)CC2=O)c(OC)c1` (configuration not stated), activity change, negative = inhibition 24.9%. Against it:
- O=C(NCCc1ccccn1)c1cc(C(=O)C2CCCCC2)c[nH]1 — lower, 24.3%
- COC(=O)CN1C(=S)N(c2ccccc2)C(=O)C1CC(=O)Nc1ccc(Cl)cc1 (configuration not stated) — lower, -4.58%
- Cc1ccc(Cl)cc1N1CCN(S(=O)(=O)c2cc3[nH]c(=O)c(=O)[nH]c3cc2C)CC1 — lower, 14.4%
- COc1ccccc1C(=O)OCc1cc(=O)n2nc(-c3cccs3)sc2n1 — lower, 7.8%
- CC(C)(C)c1ccc(S(=O)(=O)Nc2ccc(O)c(Sc3nc4ccccc4s3)c2)cc1 — lower, -13.2%
- Cc1oc2c(c1C(=O)Nc1ccc(F)c(F)c1)C1=NCCN1C=N2 — lower, -2.2%
- CCn1c(C(=O)Nc2cc(Cl)ccc2C)cc2sc(Cl)cc21 — lower, -25.2%
- N#Cc1ccc(C(c2nnnn2CCc2ccccc2)N2CCCCCC2)cc1 (configuration not stated) — lower, -31.2%
- Fc1ccccc1C(c1nnnn1Cc1ccc2c(c1)OCO2)N1CCN(Cc2ccccc2)CC1 (configuration not stated) — lower, -2.67%
- COC(=O)c1c(NC(=O)C(C)Oc2ccc(Cl)c(C)c2)sc(C)c1C (configuration not stated) — lower, 24.4%
- Cc1cc(C)cc(OCC(=O)OCC(=O)NC2CCCC2)c1 — lower, 0%
- CCOC(=O)C1CCCN(C(=O)Cn2ncc3c(C)n(Cc4ccc(F)cc4)c(C)c3c2=O)C1 (configuration not stated) — lower, -24.7%
- COC(=O)c1scc(-c2ccc(C)cc2)c1S(=O)(=O)Nc1cc(Cl)c(OC)cc1OC — lower, -32.1%
- CCOC(=O)c1scc(-c2ccccc2)c1S(=O)(=O)Nc1ccccc1F — lower, -9.83%
- Cc1cc(O)c(C(c2ccccc2)N2CCN(c3ccccc3F)CC2)c(=O)n1Cc1ccco1 (configuration not stated) — lower, 11.6%
- CC(=O)Nc1c(C)nn(-c2ccccc2)c1N1CCC(C(=O)Nc2cc(Cl)ccc2C)CC1 — higher, 54.8%
- CCc1ccc(CNC(=O)C2CCN(c3nnc(C)c4c(C)n(-c5ccc(C)cc5)nc34)CC2)cc1 — lower, -8.15%
- CCOC(=O)C1CCC(CN(Cc2ccc(OC)cc2)S(=O)(=O)c2ccc(F)c(C(=O)Nc3cc(C)ccc3C)c2)CC1 (configuration not stated) — lower, -8.08%
- CCOCCCNC(=O)c1c(NC(=O)Cc2coc3ccc(C)cc23)sc2c1CCC2 — lower, -5.35%
- CCc1c(C)nc2ncnn2c1N1CCC(C(=O)NCc2ccc3c(c2)OCO3)CC1 — lower, -29.2%
- FC(F)(F)c1cc(Nc2nc3ccccc3c3nncn23)ccc1Cl — lower, -13.6%
- CCC(=O)N1c2ccccc2CC1C(=O)N1CCN(c2ccccc2)CC1 (configuration not stated) — lower, 2.26%
- Cc1ccc(-n2ncc3c(N4CCC(C(N)=O)CC4)ncnc32)cc1 — higher, 80.5%
- CN(C(=O)COc1ncnc2c1cnn2-c1ccccc1)C1CCCCC1 — lower, -21.9%
- COc1ccc(CCNC(=O)CCc2c(C)nc3c(c(C)nn3-c3ccc(C)c(C)c3)c2C)c(OC)c1OC — lower, 22.2%
- COc1cc(NS(=O)(=O)c2ccc3c(c2)OCC(C(=O)N2CCCC2)O3)cc(OC)c1 (configuration not stated) — lower, -21.9%
- C=Cc1ccc(Cn2c(C(=O)OC)cc3sc(C)cc32)cc1 — lower, -33.1%
- O=C(O)c1ccc(OCC2CCCO2)cc1 (configuration not stated) — higher, 63.5%
- Cc1ccc(CC2CC(=O)N(c3nc(C)cc(C)n3)C2=O)cc1 (configuration not stated) — lower, -6.32%
- Cc1cc(C)nc(N2C(=O)CC(Cc3ccccc3)C2=O)n1 (configuration not stated) — lower, -1.22%
- O=C(NCc1cc(F)cc(C(F)(F)F)c1)C1CCC(=O)N(C2CCCC2)C1 (configuration not stated) — lower, 8.32%
- NCCCCCC(=O)N/N=C/c1ccc2nccnc2c1 — lower, -14.8%
- CC(=NNC(=O)c1ccncc1)c1ccc(Cl)c(Cl)c1 — lower, -31%
- CCc1ccc(CN(Cc2ccco2)C(=O)c2ccccc2Cl)cc1 — higher, 33.9%
- O=C(CN1C(=O)CCn2nc(-c3ccccc3)cc21)NCc1ccccc1 — lower, 6.04%
- c1cncc(CNCCc2c[nH]c3ccccc23)c1 — lower, -8.49%
- O=C(COC(=O)Cc1c[nH]c2ccccc12)NCCc1ccccc1 — lower, 10.5%
- COc1ccc(NC(=O)C2Cc3c(-c4ccc(Cl)cc4)ccnc3O2)cc1 (configuration not stated) — lower, -3.46%
- COc1cccc(CNC(=O)C2CCN(S(=O)(=O)c3ccc4c(ccn4C)c3)CC2)c1 — lower, 16.9%
- c1ccc2c(-c3nn4nnnc4c4ccccc34)cccc2c1 — higher, 49.8%
- CN(C(=O)CSc1nc2ccc(NC(=O)COc3ccccc3)cc2s1)c1ccccc1 — lower, -30%
- COc1ccc2c(c1)c(N1CCCC1=O)c(C(=O)Nc1ccccc1C(F)(F)F)n2C — lower, -24.2%
- CCCCCC(=O)N1C[C@H](O)[C@@H](n2cc(COC(=O)c3ccccc3)nn2)C[C@@H]1c1ccc(C)cc1 — lower, -7.72%
- Cc1ccc([C@H]2C[C@H](O)[C@@H](n3cc(COC(=O)c4ccccc4)nn3)CN2C(=O)C2CCCCC2)cc1 — lower, 1.46%
- O=C(CC1Sc2ccccc2NC1=O)NNc1ccc(Cl)c(Cl)c1 (configuration not stated) — lower, -35.8%
- COc1ccc(N2CCN(S(=O)(=O)c3ccc(-c4coc(C)n4)cc3)CC2)cc1 — lower, -11.2%
- CCOc1ccccc1N1CN(Cc2ccccc2)CNC1=S — lower, -2.1%
- CCOC(=O)c1ccc(NC2=CC(c3ccc(OCC)cc3)N(c3ccc(C(=O)OCC)cc3)C2=O)cc1 (configuration not stated) — lower, 18.7%
- CCc1nnc(NC(=O)C2CCN(C(=O)c3ccccc3C)CC2)s1 — lower, 17.6%
- CC(C)c1nnc(NC(=O)C2CCCN2S(=O)(=O)c2ccc(Cl)cc2)s1 (configuration not stated) — lower, 2.67%
- O=C(CCn1c(=O)c2ccccc2n(Cc2ccc(Cl)cc2)c1=O)NCc1ccc2c(c1)OCO2 — lower, 10.1%
- COc1ccc(C(=O)COC(=O)C(O)c2ccccc2)c(OC)c1 (configuration not stated) — lower, -26%
- Cc1ccsc1CN(C(=O)c1oc2ccc(Br)cc2c1C)C1CCS(=O)(=O)C1 (configuration not stated) — higher, 30.1%
- CCN1CCN(c2ncnc3c2cnn3-c2ccc(C)c(C)c2)CC1 — lower, -1.25%
- Cc1ccc(NC(=O)c2oc3ccccc3c2NC(=O)Cc2cccs2)cc1 — lower, 14.9%
- CCOc1ccc2oc(=O)cc(CN3CCN(C(=O)c4ccc(F)cc4)CC3)c2c1 — lower, -25.5%
- CCOC(=O)c1ccc(NC(=O)c2ncn(-c3ccccc3)n2)cc1 — higher, 43.5%
- COc1ccc(Cl)cc1NC(=O)CSc1nc(=O)[nH]c2c1CCCC2 — higher, 31.1%
- NS(=O)(=O)c1ccc(CCNC(=O)CCCCCn2c(=O)[nH]c3ccccc3c2=O)cc1 — higher, 34%
- COc1ccccc1N1CCN(c2ccc(=O)n(CC(=O)NCc3ccc(OC(C)C)cc3)n2)CC1 — lower, 13.7%
- CCCN(CCC)CCCNC(=O)Cn1cc2c(n1)-c1c(oc(C(=O)N3CCCC3)c1C)CC2 — lower, -39.7%
- COc1ccccc1N(C)S(=O)(=O)c1ccc(C(=O)N2CCC(C(N)=O)CC2)cc1 — higher, 63.1%
- COc1ccc(C(=O)Nc2ccc(-n3nncc3-c3ccccc3)cc2)cc1OC — lower, -6.64%
- COc1cccc(C(=O)NC(=O)Nc2ccc(-c3cc(C(F)(F)F)nn3-c3ccccc3)cc2)c1 — lower, -6.79%
- Cc1ccc(CNC(=O)CCc2c(C)nc3nc(CNC(=O)OC(C)(C)C)nn3c2C)cc1 — lower, -10.3%
- COc1cc2ccccc2cc1C(=O)Nc1cccc(-c2nc3ccccc3o2)c1 — lower, -27.9%
- Cc1ccc(C)c(N2CCN(C(=O)C3CCC(CNS(=O)(=O)c4cccs4)CC3)CC2)c1 (configuration not stated) — lower, -30%
- CC1Cc2ccccc2N1S(=O)(=O)c1cccc(C(=O)NCC(c2ccco2)N2CCCC2)c1 (configuration not stated) — lower, -24%
- CSc1ncccc1C(=O)NCC(c1ccco1)N1CCCCC1 (configuration not stated) — lower, -4.3%
- CCOC(=O)c1ccc(NC(=O)C2CC(=O)NC(=Nc3ccc(C)c(C)c3)S2)cc1 (configuration not stated) — lower, -14.2%

For `CC1=C[C@H]2Cc3cc(C)cc(C)c3S(=O)(=O)[C@@H]2C=C1`, the activity change, negative = inhibition was -67.4% (active).
For `Fc1ccc(Cn2nnnc2C(c2cccs2)N2CCCCCC2)cc1` (configuration not stated), the activity change, negative = inhibition was -74.3% (active).
For `COC(=O)c1scc(-c2ccccc2)c1S(=O)(=O)Nc1ccccc1`, the activity change, negative = inhibition was -65.6% (active).
For `Cc1nnc(N2CCC(C(=O)Nc3ccc(F)cc3)CC2)c2nn(-c3ccc(Cl)cc3)c(C)c12`, the activity change, negative = inhibition was -83.4% (active).
For `CCN(c1ncnc2c1cnn2-c1ccc(C)cc1)C1CCCCC1`, the activity change, negative = inhibition was -79.6% (active).
In the case of `COC(=O)CC1=NN(c2nc(C)cc(C)n2)C(=O)C1`, the activity change, negative = inhibition is reported as -72.6% (active).
With `O=C(N/N=C/c1ccc(Cl)c(Cl)c1)c1ccc2nc[nH]c2c1` the activity change, negative = inhibition was -65.6% (active).
In the case of `Cc1cc(C)cc(NC(=S)NCCc2c[nH]c3ccccc23)c1`, the activity change, negative = inhibition is reported as -73.6% (active).
In the case of `O=C(c1[nH]ncc1-c1ccc(Cl)cc1)C1CO1` (configuration not stated), the activity change, negative = inhibition is reported as -78.7% (active).
In the case of `Cc1ccc([C@H]2C[C@H](O)[C@@H](n3cc(COC(=O)c4ccccc4)nn3)CN2CC2CCCCC2)cc1`, the activity change, negative = inhibition is reported as -100% (active).
With `CCc1nnc(NC(=O)C2CCCN2S(=O)(=O)c2ccccc2)s1` (configuration not stated) the activity change, negative = inhibition was -60.4% (active).
For `COc1ccc(C(=O)/C=C/c2cccnc2)c(OC)c1`, the activity change, negative = inhibition was -71.6% (active).
For `CC[n+]1cc(C)ccc1/C=C/c1ccc(N(C)C)cc1`, the activity change, negative = inhibition was -99.4% (active).
In the case of `Cc1c(C(=O)N2CCCC2)oc2c1-c1nn(CC(=O)NCc3ccc(OC(C)C)cc3)cc1CC2`, the activity change, negative = inhibition is reported as -68.3% (active).
With `COc1cccc(C(=O)Nc2ccc(-c3cc(C(F)(F)F)nn3-c3ccccc3)cc2)c1` the activity change, negative = inhibition was -87.7% (active).
For `CC1CCc2sc(C(=O)NCC(c3ccco3)N3CCCCC3)cc2C1` (configuration not stated), the activity change, negative = inhibition was -61.7% (active).
